Results taken from PMC7819943, “Rice protein-binding microarrays: a tool to detect cis-acting elements near promoter regions in rice”.
Over roughly 35,000 sequences, “fluorescence intensity (a.u.)” has its median near 10,000; the highest 2% begin near 52,000. Shown is part of a subset that was picked to be rich in the highest values.

The sequences below were run against T1, OsWOX13 (Oryza sativa, UniProt Q5QMM3 1-267) (assay: protein-binding microarray (RPBM); PBS, 2% BSA, 51.3 ng/ul salmon testes DNA, 50 uM zinc acetate, 200 nM TF, 25 C, 1 h; high values mean tight binding). Conditions: protein: recombinant; tags: N-terminal polyhistidine and DsRed monomer fusion (pET32a); label: CyDye5-dUTP incorporated in the synthesized complementary strand; 3' TTTTT single-stranded linker to array surface; dsDNA, one strand shown.
T1 sequence: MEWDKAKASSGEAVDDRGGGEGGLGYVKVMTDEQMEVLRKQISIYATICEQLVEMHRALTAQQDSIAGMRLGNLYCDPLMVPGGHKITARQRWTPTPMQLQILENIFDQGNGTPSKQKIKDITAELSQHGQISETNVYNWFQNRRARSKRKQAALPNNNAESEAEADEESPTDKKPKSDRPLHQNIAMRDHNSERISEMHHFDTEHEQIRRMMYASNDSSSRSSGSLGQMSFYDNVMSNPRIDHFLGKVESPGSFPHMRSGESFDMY
Outline: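 Transcription factors, each fused N-terminally to a polyhistidine tag and DsRed, were expressed in E. coli BL21-CodonPlus and purified on Ni–NTA. A custom Agilent array was made double-stranded by primer extension with Cy5-dUTP and blocked with 2% BSA. It was incubated with 200 nM protein in PBS, 2% BSA, salmon testes DNA and 50 µM zinc acetate at 25 °C for 1 h, then washed. The binding signal is per-feature fluorescence intensity (arbitrary units) read on an Axon 4000B scanner.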

Sequence	binding signal
GGTAATTGATTATGCACCTGATCTAGATACATGTACAGCTCGGAGTCACCTAGTGCAG	61800 fluorescence intensity (a.u.)
TCATTAACACATAATTAATTAAGTACTCCCTCCGTATTTTCGGAGTCACCTAGTGCAG	20200 fluorescence intensity (a.u.)
TATTGATTGGTTCAGATGGAGACATGTGCAACTTCGTGCTCGGAGTCACCTAGTGCAG	61700 fluorescence intensity (a.u.)
AATTAACAATTTACCAAATTATTAGTTATCAACACTAATTCGGAGTCACCTAGTGCAG	11300 fluorescence intensity (a.u.)
GAAACATGTTGAGATTGATTTACATTTTGTGCGCGAGAAGCGGAGTCACCTAGTGCAG	18000 fluorescence intensity (a.u.)
GGAGGGAGTAGAATAATGATTGATTTAAGTTAATACTAGCCGGAGTCACCTAGTGCAG	23500 fluorescence intensity (a.u.)
TTTATTGATTGAGAGGAACTATCTACCTCTGTAATGACATCGGAGTCACCTAGTGCAG	46600 fluorescence intensity (a.u.)
ATAATTGGTAAAGATGGATTCAAAATATTATTAATAATTGCGGAGTCACCTAGTGCAG	26200 fluorescence intensity (a.u.)
CAACACATGATTGCCGGGCTTTCTTCCCTCTCGTCCTGAGCGGAGTCACCTAGTGCAG	32000 fluorescence intensity (a.u.)
TCACATTGATATTAATTAATCTAGATAAATATATATATGTCGGAGTCACCTAGTGCAG	17200 fluorescence intensity (a.u.)
ATGTAAATTACTTTTAGGCTTTATTGAATTACTTTTATATCGGAGTCACCTAGTGCAG	7630 fluorescence intensity (a.u.)
GCGCTGATACTTGTAATCAATCAACTCATCAGCATGGTCTCGGAGTCACCTAGTGCAG	26100 fluorescence intensity (a.u.)
TGATAGATGGAAAATAAATTGGTAAAATTAGTAGATGGGACGGAGTCACCTAGTGCAG	39700 fluorescence intensity (a.u.)
ATCAATCTCAATGGTTAAATGATTGATCTATCATAATTCACGGAGTCACCTAGTGCAG	22100 fluorescence intensity (a.u.)
CAATGACTGATTACTGTGTTGATAGAATTTCATATACATTCGGAGTCACCTAGTGCAG	34300 fluorescence intensity (a.u.)
CTGATTAATTGCCAGTAATTTGATTTCAACCTTACGTGTACGGAGTCACCTAGTGCAG	53000 fluorescence intensity (a.u.)
AAGATTGGGCTGTTCATTAATCAAATTATTCTATGTGTCTCGGAGTCACCTAGTGCAG	11900 fluorescence intensity (a.u.)
CCTGTTAAATTGATCTGCCCTGATTAATTGACCCACCGACCGGAGTCACCTAGTGCAG	38100 fluorescence intensity (a.u.)
CAGTTATGTGATTGGACTATAAATACGATATATGTTGTGTCGGAGTCACCTAGTGCAG	28700 fluorescence intensity (a.u.)
TTTCAAATCAAATCCAATCCTCCTCCTCCAGATCTCTCCACGGAGTCACCTAGTGCAG	3410 fluorescence intensity (a.u.)
GTCAAGTAACTGAACATTTTAATTGCTGCCGATTATTACCCGGAGTCACCTAGTGCAG	13400 fluorescence intensity (a.u.)
AATTAAATTAGAGTATTCAGTTTGTATATAGTACATTTGTCGGAGTCACCTAGTGCAG	14000 fluorescence intensity (a.u.)
TATGACAGGTGGGATTAGGTATTAATAGTGTAGTATGTAACGGAGTCACCTAGTGCAG	8510 fluorescence intensity (a.u.)
CAGTGGATGATTAATATTGATTAATTATTATAATTGTTTTCGGAGTCACCTAGTGCAG	39500 fluorescence intensity (a.u.)
GTCTAATTAGTCCATGATTAATTAGCCATAAGTTCTACAGCGGAGTCACCTAGTGCAG	53100 fluorescence intensity (a.u.)
AATCAAATTGCCACTTAAATCTATTGCCTCAAGTGAACAGCGGAGTCACCTAGTGCAG	16100 fluorescence intensity (a.u.)
CTTAACTGTAACACTATTGCGTTGATTACTTCTACTTATTCGGAGTCACCTAGTGCAG	15200 fluorescence intensity (a.u.)

Sequence	binding signal
TTGATTAAATACAAAATTAATAGTCAAAGTTTTAAAAGTTCGGAGTCACCTAGTGCAG	18200 fluorescence intensity (a.u.)
TTATTTGACACAATGCGATTGAATTGGGGTGCAGGAGTATCGGAGTCACCTAGTGCAG	6780 fluorescence intensity (a.u.)
CTACTGATTGTATTGATTGGGTAGCTGGATTGAAGTTAATCGGAGTCACCTAGTGCAG	57000 fluorescence intensity (a.u.)
GATAAATTACGATAATACCCCTATACGAATTATTATCTCTCGGAGTCACCTAGTGCAG	12900 fluorescence intensity (a.u.)
GGGAGAGAATGTGCTAATTAATTGCATGCATGCATGCACGCGGAGTCACCTAGTGCAG	12000 fluorescence intensity (a.u.)
AAGCTGAAATTTGTTAGAGTAATAGTTGACACCATTACCACGGAGTCACCTAGTGCAG	3160 fluorescence intensity (a.u.)
CTCTAGTTGATGATGGAAATCATTGACAAGAACTATAGCACGGAGTCACCTAGTGCAG	22100 fluorescence intensity (a.u.)
CTTGATTAGTAGTTGGTTGCTCTTCTTCTTGTTCTTGGTTCGGAGTCACCTAGTGCAG	64200 fluorescence intensity (a.u.)
CAACTGATTTTATCACGTTCTAAAATATGCCATCATCTTTCGGAGTCACCTAGTGCAG	12300 fluorescence intensity (a.u.)
TTATTAATTGATAAAATATAGAAATATTGATTTATTGTTTCGGAGTCACCTAGTGCAG	52500 fluorescence intensity (a.u.)
CAAATTTAAATTTGAATTATATCCGATTTAAATTTGAATTCGGAGTCACCTAGTGCAG	21800 fluorescence intensity (a.u.)
TGTAATTGATAAATATAAATTTACTTTAGGCATGTTTGATCGGAGTCACCTAGTGCAG	55700 fluorescence intensity (a.u.)
TAGCCACCGTGATTGATTGATCTATAGATCGATTGGTGCCCGGAGTCACCTAGTGCAG	64000 fluorescence intensity (a.u.)
CTCAACATGAACTTCTTGATTACCTGTGACCCAGCCACGGCGGAGTCACCTAGTGCAG	3150 fluorescence intensity (a.u.)
ATTAGCGCATGATTAATTGATTATTAACTATTTTAAACTTCGGAGTCACCTAGTGCAG	27400 fluorescence intensity (a.u.)
TCTAAACATATCCAGATAAATTATTCTGAGATGAGTCTCACGGAGTCACCTAGTGCAG	3670 fluorescence intensity (a.u.)
TACCGATAATTTGTTATAGATCCCTAGACGTACATTCCTCCGGAGTCACCTAGTGCAG	19900 fluorescence intensity (a.u.)
ACTGATAACTTCCAACTGATAATTGGAGAAGGAGGGTTTGCGGAGTCACCTAGTGCAG	12400 fluorescence intensity (a.u.)
AATGAATGACTGTCACAGTTCGATGATGTGACTATATATGCGGAGTCACCTAGTGCAG	16600 fluorescence intensity (a.u.)
TGTGATTTATATCGTGGAAGATGATGGCTTGGCGGTATAGCGGAGTCACCTAGTGCAG	36300 fluorescence intensity (a.u.)
AAATTAAATTTTATTTGTTGAAAATAATATCATTGGATTGCGGAGTCACCTAGTGCAG	6020 fluorescence intensity (a.u.)
TCCACTAATATTAACCAATAGACAGATATACTATCACAGTCGGAGTCACCTAGTGCAG	10800 fluorescence intensity (a.u.)
TCCGATTGATTACCTTCTATAAATACCTCACCCCACCCCTCGGAGTCACCTAGTGCAG	57600 fluorescence intensity (a.u.)
CGTAGAAGGGATTGGGTGAAATTACATGGGCATATAGGGACGGAGTCACCTAGTGCAG	4240 fluorescence intensity (a.u.)
GCTAATACTTAATTAATCACGCGCTAATAGACCGCTCCGTCGGAGTCACCTAGTGCAG	24500 fluorescence intensity (a.u.)
TGCAGTGATAATTTAGGATTATTTAAGATTTGCACAGTGGCGGAGTCACCTAGTGCAG	12500 fluorescence intensity (a.u.)
TAATTGATTAGCAGTAAGGTATTGGTTGTCCAATCTTGCTCGGAGTCACCTAGTGCAG	58400 fluorescence intensity (a.u.)
